In the supplement of paper PMC7156485:

tested on: HCC1569; assay: H1.0 immunofluorescence intensity relative to DMSO (% of DMSO); higher = stronger H1.0 induction, active = 140 or more; settings: concentration: 10 µM; 24 h
How it was run: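 Treatment: HCC1569 and TDF cells, 800 per well in 384-well plates with RPMI and 10% FBS, were given compounds at 10 µM for 24 h at 37 °C, in triplicate. Readout: after 3.7% formaldehyde fixation, cells were stained with a rabbit anti-H1.0 antibody, an AlexaFluor 647 secondary and DAPI. Reported values are H1.0 nuclear intensity or cell number as percent of the plate control, taken as the median of replicates, with positional smoothing for HCC1569.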
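Also: TDF is a line of transformed human dermal fibroblasts of mesenchymal origin.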

Q: For `COc1ccc(C(=O)OC2CCC3(C)C4CCC5C6(O)CC(O)C7(O)C(CN8CC(C)CCC8C7(C)O)C6(O)CC53OC24O)cc1OC` (centres undefined) [Veratridine], which H1.0 immunofluorescence intensity is on record?
A: Its H1.0 immunofluorescence intensity is 81.9 (inactive).

Q: For `CC1=NN=C(c2ccc(N)cc2)c2cc3c(cc2C1)OCO3.Cl`, which H1.0 immunofluorescence intensity is on record?
A: The H1.0 immunofluorescence intensity was 104 (inactive).

Q: With `CC(=O)c1c(O)c(C)c(O)c(Cc2c(O)c3c(c(C(=O)C=Cc4ccccc4)c2O)OC(C)(C)C=C3)c1O` [Rottlerin] as the compound, how does the H1.0 immunofluorescence intensity read?
A: The H1.0 immunofluorescence intensity was 104 (inactive).

Q: For `CNC1CC(c2ccc(Cl)c(Cl)c2)c2ccccc21.Cl` (centres undefined) [Indatraline hydrochloride], which H1.0 immunofluorescence intensity is on record?
A: Its H1.0 immunofluorescence intensity is 133 (inactive).

Q: `COc1ccc(C(=O)c2c(C)n(CCN3CCOCC3)c3ccccc23)cc1` [Pravadoline] was tested. Which H1.0 immunofluorescence intensity did it give?
A: Its H1.0 immunofluorescence intensity is 93.3 (inactive).

Q: `CN1C(=O)CCS(=O)(=O)C1c1ccc(Cl)cc1` (centres undefined) [Chlormezanone] was tested. Which H1.0 immunofluorescence intensity did it give?
A: Its H1.0 immunofluorescence intensity is 95.3 (inactive).

Q: `CCC(C)CC(C)N` (centres undefined) [1,3-dimethylpentylamine] was tested. Which H1.0 immunofluorescence intensity did it give?
A: Its H1.0 immunofluorescence intensity is 96.9 (inactive).

Q: Which H1.0 immunofluorescence intensity does the source give for `CCCN(CCC)CCc1c[nH]c2ccc(C(N)=O)cc12.O=C(O)C=CC(=O)O` [N,N-Dipropyl-5-carboxamidotryptamine maleate] here?
A: The H1.0 immunofluorescence intensity was 98.9 (inactive).

Q: How did the H1.0 immunofluorescence intensity turn out when `Cl.Cl.Clc1cccc(N2CCNCC2)c1` [1-(3-Chlorophenyl)piperazine dihydrochloride] was run?
A: Its H1.0 immunofluorescence intensity is 100 (inactive).

Q: For `CCC1C2CC3C4N(C)c5ccccc5C45CC(C2C5O)N3C1O` (centres undefined) [Ajmaline], which H1.0 immunofluorescence intensity is on record?
A: Its H1.0 immunofluorescence intensity is 93.1 (inactive).

Q: Which H1.0 immunofluorescence intensity does the source give for `COc1ccc(CC2NCCc3cc(OC)c(OC)cc32)cc1OC.Cl` (centres undefined) here?
A: The H1.0 immunofluorescence intensity was 80.5 (inactive).

Q: For `NC(=O)CI` [Iodoacetamide], which H1.0 immunofluorescence intensity is on record?
A: The H1.0 immunofluorescence intensity was 170 (active).

Q: `CC(N)Cc1c[nH]c2ccc(OCc3cccs3)cc12.Cl` (centres undefined) was tested. Which H1.0 immunofluorescence intensity did it give?
A: Its H1.0 immunofluorescence intensity is 92.8 (inactive).

Q: `CC1CN(C2CCC(C#N)(c3ccc(F)cc3)CC2)CCC1(C(=O)O)c1ccccc1.Cl` (centres undefined) [Levocabastine.HCl] was tested. Which H1.0 immunofluorescence intensity did it give?
A: Its H1.0 immunofluorescence intensity is 115 (inactive).

Q: How did the H1.0 immunofluorescence intensity turn out when `CC(=O)OCC1=C(C(=O)[O-])N2C(=O)C(NC(=O)CCCC(N)C(=O)[O-])C2SC1.[Zn+2]` (centres undefined) [Cephalosporin C zinc salt] was run?
A: The H1.0 immunofluorescence intensity was 90.8 (inactive).

Q: With `Cc1c(N)nc(C(CC(N)=O)NCC(N)C(N)=O)nc1C(=O)NC(C(=O)NC(C)C(O)C(C)C(=O)NC(C(=O)NCCc1nc(-c2nc(C(=O)NCCC[S+](C)C)cs2)cs1)C(C)O)C(OC1OC(CO)C(O)C(O)C1OC1OC(CO)C(O)C(OC(N)=O)C1O)c1cnc[nH]1.O=S(=O)([O-])O` (centres undefined) [Bleomycin sulfate] as the compound, how does the H1.0 immunofluorescence intensity read?
A: Its H1.0 immunofluorescence intensity is 99.1 (inactive).

Q: Which H1.0 immunofluorescence intensity does the source give for `CNC(=O)Oc1ccc2c(c1)C1(C)CCN(C)C1N2C.CNC(=O)Oc1ccc2c(c1)C1(C)CCN(C)C1N2C.O=S(=O)(O)O` (centres undefined) [Physostigmine sulfate] here?
A: The H1.0 immunofluorescence intensity was 106 (inactive).

Q: With `Oc1ccc2c3c1OC1C(O)CCC4(O)C(C2)N(CC2CCC2)CCC314` (centres undefined) [Nalbuphine] as the compound, how does the H1.0 immunofluorescence intensity read?
A: The H1.0 immunofluorescence intensity was 104 (inactive).

Q: For `NC(C(=O)O)c1cc(=O)[nH]o1` (racemic), which H1.0 immunofluorescence intensity is on record?
A: The H1.0 immunofluorescence intensity was 92.6 (inactive).

Q: How did the H1.0 immunofluorescence intensity turn out when `C=CCN1CCC23c4c5ccc(O)c4OC2C(=O)CCC3(O)C1C5.Cl` (centres undefined) [Naloxone hydrochloride] was run?
A: The H1.0 immunofluorescence intensity was 90.6 (inactive).

Q: `CC(=O)NC1CN2CCC(O)C2C(O)C1O` (centres undefined) [6-Acetamido-6-deoxy-castanospermine] was tested. Which H1.0 immunofluorescence intensity did it give?
A: The H1.0 immunofluorescence intensity was 87.4 (inactive).

Q: How did the H1.0 immunofluorescence intensity turn out when `C=C(C)C1CNC(C(=O)O)C1CC(=O)O` (centres undefined) [Kainic acid] was run?
A: The H1.0 immunofluorescence intensity was 88.9 (inactive).

Q: How did the H1.0 immunofluorescence intensity turn out when `CN1CC(CO)CC2c3cccc4[nH]cc(c34)CC21` (centres undefined) [9,10-Dihydrolysergol] was run?
A: Its H1.0 immunofluorescence intensity is 92.7 (inactive).

Q: How did the H1.0 immunofluorescence intensity turn out when `CCCN1CC(CSC)CC2c3cccc4[nH]cc(c34)CC21.CS(=O)(=O)O` (centres undefined) [Pergolide methanesulfonate] was run?
A: Its H1.0 immunofluorescence intensity is 94.4 (inactive).

Q: `COc1ccc2c(c1)=NC1=C(C)NCCC=21` [Harmaline] was tested. Which H1.0 immunofluorescence intensity did it give?
A: The H1.0 immunofluorescence intensity was 93.9 (inactive).

Q: `CC12NC(Cc3ccccc31)c1ccccc12.O=C(O)C=CC(=O)O` (single isomer, unassigned; (+)) [(+)-MK-801 hydrogen maleate] was tested. Which H1.0 immunofluorescence intensity did it give?
A: Its H1.0 immunofluorescence intensity is 89.3 (inactive).

Q: How did the H1.0 immunofluorescence intensity turn out when `CCC1CN2CCc3cc(OC)c(OC)cc3C2CC1CC1NCCc2cc(OC)c(OC)cc21.Cl.Cl` (centres undefined) [Emetine dihydrochloride hydrate] was run?
A: Its H1.0 immunofluorescence intensity is 99 (inactive).

Q: Which H1.0 immunofluorescence intensity does the source give for `O=S1(=O)N(CCN2CC=C(c3c[nH]c4cc(F)ccc34)CC2)c2cccc3c2N1CCC3` here?
A: Its H1.0 immunofluorescence intensity is 102 (inactive).

Q: How did the H1.0 immunofluorescence intensity turn out when `CCC12C=CCN3CCC4(c5ccc(OC)cc5N(C)C4C(O)(C(=O)OC)C1OC(C)=O)C32` (centres undefined) [Vindoline] was run?
A: The H1.0 immunofluorescence intensity was 90.1 (inactive).

Q: `Cl.c1ccc2sc(C3(N4CCCCC4)CCCCC3)cc2c1` [BTCP hydrochloride] was tested. Which H1.0 immunofluorescence intensity did it give?
A: Its H1.0 immunofluorescence intensity is 96.6 (inactive).

Q: How did the H1.0 immunofluorescence intensity turn out when `CN1CC(CO)C=C2c3cccc4[nH]cc(c34)CC21` (centres undefined) [Lysergol] was run?
A: Its H1.0 immunofluorescence intensity is 87.6 (inactive).

Q: `CCCN(CCC)C1CCc2c(F)ccc(O)c2C1.Cl` (stereo not drawn) [R(+)-UH-301 hydrochloride] was tested. Which H1.0 immunofluorescence intensity did it give?
A: Its H1.0 immunofluorescence intensity is 101 (inactive).

Q: For `CS(=O)(=O)O.Oc1ccc2c3c1OC1c4oc5ccccc5c4CC4(O)C(C2)N(CC2CC2)CCC314` (centres undefined) [Naltriben methanesulfonate], which H1.0 immunofluorescence intensity is on record?
A: The H1.0 immunofluorescence intensity was 105 (inactive).

Q: With `CCC(C)C(=O)OC1C(O)C2C(CN3CC(C)CCC3C2(C)O)C2CC34OC5(O)C(OC(=O)C(C)(O)C(C)O)CCC3(C)C5C(OC(C)=O)C(OC(C)=O)C4C21O` (centres undefined) [Protoveratrine B] as the compound, how does the H1.0 immunofluorescence intensity read?
A: The H1.0 immunofluorescence intensity was 93.2 (inactive).

Q: Which H1.0 immunofluorescence intensity does the source give for `CC1(O)CC23CC(O)C4(O)C(CC(O)C4(C)C)C(C)(O)C2CCC1C3O` (centres undefined) [Grayanotoxin III] here?
A: The H1.0 immunofluorescence intensity was 88.2 (inactive).

Q: `CC(C)(C)NCC(O)c1ccccc1Cl` (centres undefined) [Tulobuterol] was tested. Which H1.0 immunofluorescence intensity did it give?
A: Its H1.0 immunofluorescence intensity is 114 (inactive).

Q: Which H1.0 immunofluorescence intensity does the source give for `Cc1cc(C(=O)CN2CCCC2)c(C)n1-c1ccc(F)cc1` here?
A: Its H1.0 immunofluorescence intensity is 94.1 (inactive).

Q: Which H1.0 immunofluorescence intensity does the source give for `O=C1NC(=O)c2c1c1c3ccccc3[nH]c1c1[nH]c3ccccc3c21` here?
A: Its H1.0 immunofluorescence intensity is 127 (inactive).

Q: For `OCC1CCCN2CCCCC12` (centres undefined) [Lupinine], which H1.0 immunofluorescence intensity is on record?
A: The H1.0 immunofluorescence intensity was 84.3 (inactive).
